Records with an inconclusive call do not appear. Active and inactive are the calls of the source. The call rests on the fitted dose curve; in most records, active means well fitted inhibition curve with a large enough effect; inconclusive means small, poorly fitted or top-dose-only effect, or effect the other way, or another doubt; inactive means no such curve, though single readings can be large or run the other way.
Assay: Confirmation Concentration-Response Assay for lipid storage modulators; further: nearly all actives have a fitted effect of over 80% in size
Details: Drosophila S3 cells, lipid droplet BODIPY/CellTracker ratio, 18-24 h; series mostly up to 46.1 µM
Source text: NIH Molecular Libraries Probe Production Centers Network [MLPCN] NIH Chemical Genomics Center [NCGC] MLPCN Grant: 1 R03 MH085686-01 Assay Submitter (PI): Beller, Mathias; Max-Planck-Institut fur Biophysikalische Chemie NCGC Assay Overview: Storing lipids as a reservoir for energy or the anabolism of elementary metabolites is a common feature of probably all cells and is conserved from bacteria to humans. The universal cellular lipid storage organelle is the so-called lipid storage droplet (LD). Although ubiquitous, LDs share a simple structure composed of a hydrophobic core that harbors the storage lipids, which is shielded by a droplet-specific phospholipid monolayer to which proteins are attached. The current model of LD biogenesis involves an incorporation of the lipid core into the membrane leaflets of the endoplasmic reticulum (ER) followed by a subsequent budding-like maturation of a LD, which ultimately pinches off. Once released, LD volume can increase by localized lipogenesis or fusion of existing droplets. Storage lipids are re-mobilized enzymatically by lipase activity. Lipase regulation in the adipocyte is heavily studied and involves multiple components including catecholamine signaling, the LD-associated proteins Perilipin and comparative gene identification-58 (CGI-58) and at least two lipases named hormone sensitive lipase (HSL) and adipocyte triglyceride lipase (ATGL). LD regulation outside of the adipocyte is poorly understood and only few components are known. However, there is an urgent need to learn more about ectopic fat depots as mislocalized storage of lipids, for example in the liver or muscle, is an eminent health problem associated with insulin resistance or the metabolic syndrome. We developed a laser-scanning cytometer assay to enable 1,536-well screening and combined the results of the small molecules screen with an RNAi database based on lipid storage. Exo1 identified in the primary screen (AID 1519) and several analogs were measured in the lipid storage assay as 24-point concentration-response curves to confirm potency and SAR.
We dispensed 4 uL of cells at 1.25 x 10^6 cells/mL into LoBase Aurora COC 1,536-well plates (black walled, clear bottom) with a bottle-valve solenoid-based dispenser (Aurora) to obtain 5,000 cells/well. Triacsin C (Sigma-Aldrich T-4540), an inhibitor of long-chain fatty acyl CoA synthetase that blocks synthesis of triglycerides, was used as a positive control for lipid under-storage. A total of 23 nL of compound solution of different concentrations were transferred to the assay plates using a Kalypsys pin tool equipped with a 1,536-pin array containing 10-nL slotted pins (FP1S10, 0.457-mm diameter, 50.8 mm long; V&P Scientific). One microliter of oleic acid (400 uM) was added, and the plate was lidded with stainless steel rubber gasket lined lids containing pinholes. After 18-24 h incubation at 24 degree Celsius and 95% humidity, 4 uL of the dyes BODIPY 493/503 (Molecular Probes) and the Cell Tracker Red CMTPX dye (Molecular Probes) were added to the wells to stain lipid droplets and enumerate cell number, respectively. Fluorescence was detected by excitation of the fluorophores with a 488-nm laser on an Acumen Explorer (TTP Lab Tech). The total intensity in channel 1 (500-530 nm) reflected lipid droplet accumulation. Cells were detected using channel 3 (575- 640 nm) with 5-um width and 100-um depth filters. The ratio of the total intensity in PMT channel 1 over total intensity of channel 3 was also calculated. Percent activity was computed relative to an internal control (100% inhibited lipid droplet deposition due to the presence of 20 uM Triacsin C), which was added to 32 wells/plate.
Potency means the concentration at half of the fitted maximal effect.

SMILES | Potency
Nc1c(C(=O)C2CC2)sc2nc(-c3ccccc3)cc(C(F)(F)F)c12 | 1.58 µM (active)
O=C(CCc1ccccn1)NC1CCCc2c1cnn2-c1ccc(F)cc1F (stereo not given) | inactive
COc1ccc(NC(=O)NC2(C(=O)N3CCOCC3)CCCCC2)cc1 | inactive
COc1ccccc1Nc1nnc(SCC(=O)Nc2nc(-c3ccc(F)cc3)cs2)s1 | 0.705 µM (active)
CCCOc1ccc(Cc2c(Cl)nc(SC)nc2NC)cc1 | 14.1 µM (active)
COc1cccc2cc(-c3nnc(SCC(=O)Nc4nc(C)cs4)n3C)oc12 | 1.99 µM (active)
COc1ccc(N=Nc2nc(-c3ccccc3)c(-c3ccccc3)[nH]2)cc1 | 2.5 µM (active)
COc1ccc(CCNC(=O)Cn2cnc3c(cnn3-c3ccccc3Cl)c2=O)cc1OC | inactive
Cc1cc(C(=O)O[C@H]2[C@H](C)NS(=O)(=O)[C@H]3C[C@@H]4C=C[C@]23O4)cc([N+](=O)[O-])c1 | inactive
COC(=O)c1ccccc1NC(=O)c1ccc(C#N)cc1 | 1.12 µM [activator] (active)
COc1ccc(/C=C(\NC(=O)c2cccs2)C(=O)Nc2ccc(C)cc2)cc1OC | 0.141 µM (active)
O=C(NCc1ccccc1)NC1(C(=O)N2CCCC2)CCCCC1 | inactive
CC1CCN(C(=O)C2(NC(=O)Nc3cccc(F)c3)CCCCC2)CC1 | 7.91 µM (active)
COc1ccc(CCCc2nnc(SCC(=O)Nc3nc(C)cs3)n2C)cc1C | 1.41 µM (active)
CCOc1ccc2nc(NC(=O)CSc3nc(SC)ns3)sc2c1 | 4.45 µM (active)
Cc1cccc(OCc2nnc(SCC(=O)N3c4ccccc4CC3C)n2C)c1C (stereo not given) | 6.28 µM (active)
Cc1ccccc1-n1ncc(C(C)NC(=O)c2ccco2)c1C (stereo not given) | 0.396 µM (active)
CN1CCN(C(=O)C2(NC(=O)NCc3ccccc3)CCCCC2)CC1 | inactive
COc1cccc(/C=C/C(=O)NCCc2ccc(OC)c(OC)c2)c1 | 1.77 µM (active)
COCc1ccc(C(=O)NC2CCCc3c2cnn3-c2cc(C)cc(C)c2)s1 (stereo not given) | 0.0244 µM (active)

SMILES | Potency
CCOc1ccc(CCNC(=O)c2cc3sccc3n2C)cc1OCC | 0.705 µM (active)
O=C(Nc1ccc(S(=O)(=O)N2CCCC2)cc1)c1ccc(CN2CCc3ccccc3C2)cc1 | 14.1 µM (active)
CCn1c(Cc2ccc(OC)cc2)nnc1SCC(=O)Nc1cccc(C(=O)OC)c1 | inactive
COc1ccc(CCNC(=O)COc2ccc(S(=O)(=O)NCC(C)C)cc2Cl)cc1OC | inactive
Cn1nc(C(C)(C)C)cc1C(=O)NCc1ccc2c(c1)OCO2 | 2.5 µM (active)
CCCCc1c(O)nc(SCC(=O)NCCc2ccc(OC)c(OC)c2)[nH]c1=O | inactive
COc1ccc(CCNC(=O)Cn2nnc(-c3ccc(N4CCOCC4)cc3)n2)cc1OC | 0.0445 µM (active)
CCOC(=O)C1CCN(C(=O)C2(NC(=O)NC3CCCCC3)CCCCC2)CC1 | 1.41 µM (active)
Cc1ccccc1NC(=O)NC1(C(=O)N2CCC(O)CC2)CCCCC1 | inactive
CCCCCCCCCCCCCCCCn1cc[n+](C)c1 | 3.15 µM (active)
O=C(CCC1CCCN(C(=O)c2ccc3c(c2)OCCO3)C1)NCc1ccccc1F (stereo not given) | 2.23 µM (active)
CNc1cccc2c1C(=O)c1ccccc1C2=O | 6.28 µM (active)
OC1(c2cccc(C(F)(F)F)c2)CCN(c2ncnc3c2[nH]c2ccc(F)cc23)CC1 | 7.91 µM (active)
CCOc1ccc(CCNC(=O)COC(=O)COc2ccc(Br)cc2)cc1OCC | inactive
COc1ccc2c(c1)O[C@@H](c1cccc(C(F)(F)F)c1)[C@H](OC(=O)NCCc1ccc(OC)c(OC)c1)C2=O | 4.99 µM (active)
CCC(C)(C)NC(=O)C(c1ccc(OC)cc1)N(CCOC)C(=O)CCC(=O)Nc1nccs1 (stereo not given) | 19.9 µM (active)
COc1ccc(CCNC(=O)Cn2cccc2C(=O)c2ccccc2C)cc1OC | inactive
COc1cccc(C(=O)O[C@H]2[C@H](C)NS(=O)(=O)[C@H]3C[C@@H]4C=C[C@]23O4)c1 | inactive
O=C1c2ccccc2C(=O)c2c(Nc3ccc(CCO)cc3)ccc(O)c21 | 25 µM (active)
CCc1ccc(NC(=O)COc2ccc(/C=C(/C#N)c3nc4ccccc4[nH]3)cc2OC)cc1 | 7.05 µM (active)

From PubChem BioAssay AID1569 (National Center for Advancing Translational Sciences (NCATS), 2009)
